# Calls of active or inactive are those of the source.
# Assays:
# [1] = molecular target: Albumin (Bos taurus) (UniProt P02769); experiment: compounds binding labelled BSA control protein – biochemical, small-molecule microarray, Alexa647 label, 635/667 nm fluorescence, artefact control for SMM control protein annotation, profiling panel (AID 1118); conditions: BSA-A647 binding, fluorescence 635 nm, higher = more signal;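 also: score merges 667 nm emission intensity and signal-to-noise per printed compound spot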
# [2] = probe aXIP binding to arrayed compounds – biochemical, NeuroSMM set, 635/667 nm fluorescence, primary screen (AID 1119); conditions: small-molecule microarray, higher = more signal, called active from +8 up or from −8 down;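 also: probe is the protein aXip251-270 applied at 1 µg/mL to compound-printed slides; binding of probe to printed compounds measured as 667 nm fluorescence plus signal to noise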
# [3] = probe aNOTCH3 binding on compound microarray – biochemical, small-molecule microarray, 635/667 nm fluorescence, primary screen (AID 1120); conditions: higher = more signal;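 also: probe is a biotin-tagged antibody raised against NOTCH3 rather than NOTCH3 protein; score merges spot fluorescence near 667 nm with spot signal to noise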
# [4] = probe aNOTCH2 binding on compound microarray – biochemical, small-molecule microarray, 635/667 nm fluorescence, primary screen (AID 1121); conditions: higher = more signal;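 also: score merges feature fluorescence read at 667 nm with its signal to noise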
# [5] = molecular target: Carbonic anhydrase 2 (Homo sapiens) (UniProt P00918); experiment: compounds binding carbonic anhydrase 2 – biochemical, small-molecule microarray, Alexa647-labelled CAII, profiling panel (AID 1122); conditions: CAII-A647 binding fluorescence, higher = more signal
# [6] = COS7 lysate on small-molecule microarray, probe aHis, 635 nm (AID 1123); conditions: COS7 cell lysate, fluorescence, higher = more signal;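 also: z-score combines 667nm fluorescence intensity with signal-to-noise per printed compound spot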
# [7] = probe aLAP1 signal on lysate-treated microarray – cell lysate, small-molecule microarray, COS7 lysate, primary screen (AID 1124); conditions: probe aLAP1, fluorescence, higher = more signal;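 also: lysate comes from COS7 cells expressing LAP1 and is applied at 0.3 µg/mL; score merges spot fluorescence near 667 nm with signal-to-noise over triplicate slides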
# [8] = tested on: Sam68 (KHDRBS1); experiment: compounds binding KHDRBS1 protein – biochemical, small-molecule microarray, 635 nm fluorescence, primary screen (AID 1125); conditions: higher = more signal;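 also: score merges 667 nm channel intensity with signal to noise over triplicate slides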
# [9] = tested on: Chordin-like protein 2 (CHRDL2); experiment: compounds binding chordin-like 2 – biochemical, small-molecule microarray, 635 nm fluorescence, primary screen (AID 1126); conditions: fluorescence 635 nm, higher = more signal;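 also: printed compound slides probed with Chrdl2 protein at 4 µg/mL for 1 h at 4 C; score merges 667 nm emission intensity with signal to noise over three replicate slides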
# [10] = molecular target: Concanavalin-A (Canavalia ensiformis) (UniProt P02866); experiment: compounds binding concanavalin A lectin – biochemical, small-molecule microarray, Alexa647 label, 635 nm, artefact control for SMM control protein annotation, primary screen (AID 1127); conditions: ConA-A647 binding fluorescence, higher = more signal;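 also: z combines 667 nm emission intensity with signal-to-noise across three replicate slides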
# Concanavalin-A (Canavalia ensiformis), sequence (P02866 whole entry, looked up): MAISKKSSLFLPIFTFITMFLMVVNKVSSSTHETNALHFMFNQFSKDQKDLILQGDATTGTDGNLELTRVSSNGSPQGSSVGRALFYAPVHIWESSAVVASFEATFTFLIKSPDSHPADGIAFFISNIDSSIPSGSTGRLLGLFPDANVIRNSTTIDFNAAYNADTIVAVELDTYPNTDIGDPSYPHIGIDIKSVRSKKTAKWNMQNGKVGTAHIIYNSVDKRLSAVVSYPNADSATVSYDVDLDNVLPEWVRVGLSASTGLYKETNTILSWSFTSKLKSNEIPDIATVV
# Albumin (Bos taurus), sequence (P02769 whole entry, looked up): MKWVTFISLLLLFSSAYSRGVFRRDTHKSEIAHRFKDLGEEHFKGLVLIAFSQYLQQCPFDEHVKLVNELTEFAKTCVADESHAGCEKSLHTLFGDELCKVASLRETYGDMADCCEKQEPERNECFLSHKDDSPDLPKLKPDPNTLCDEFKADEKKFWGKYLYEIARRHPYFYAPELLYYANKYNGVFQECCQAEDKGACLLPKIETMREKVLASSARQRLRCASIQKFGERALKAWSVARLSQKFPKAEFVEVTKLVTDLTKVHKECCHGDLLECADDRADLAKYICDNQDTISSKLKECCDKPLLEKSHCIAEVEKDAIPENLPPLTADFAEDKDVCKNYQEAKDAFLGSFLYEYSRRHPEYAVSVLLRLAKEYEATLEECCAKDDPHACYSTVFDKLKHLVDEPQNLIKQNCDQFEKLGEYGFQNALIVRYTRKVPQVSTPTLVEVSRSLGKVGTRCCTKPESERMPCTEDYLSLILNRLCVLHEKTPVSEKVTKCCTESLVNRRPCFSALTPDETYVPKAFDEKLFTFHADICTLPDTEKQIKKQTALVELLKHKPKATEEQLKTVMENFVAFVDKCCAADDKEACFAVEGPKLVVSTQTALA
SMILES,composite z-score [1],composite Z-score [2],composite z-score [3],composite z-score [4],composite z-score [5],composite z-score [6],composite z-score [7],composite z-score [8],composite z-score [9],composite z-score [10]
C=CCC(OC(C)=O)[C@@H]1[C@@H](N(Cc2ccc(-c3ccccc3)cc2)C(=O)c2ccc(-c3ccccc3)cc2)c2cc(OCCCO)ccc2N1C(=O)Cc1ccc(OC)cc1 (stereo not given in full),0.4,0.344 (inactive),0.0065,-0.183,0.0703,0.0095,0.061,0.0768,-0.0682,0.411
CO[C@H]1COC(=O)CC=C[C@@H](C)COC(=O)[C@@H](C)NC(=O)CC=C[C@@H]1C,-1.07,2.3 (inactive),-0.0345,-0.153,-0.681,-0.736,-0.495,0.787,1.59,-0.704
C=C(COC)/C(=C/C[C@@H](OC(C)=O)c1cccc(OCCO)c1)c1cc(C(=O)OC)ccc1OC,-0.458,-0.574 (inactive),-0.0729,-0.125,0.402,-0.194,-0.315,0.539,-0.458,-0.937
COc1cc(CO)cc(I)c1O[C@H]1C=C(C(=O)NCCO)C[C@@H](NCCc2c[nH]c3ccccc23)[C@@H]1O,0.544,0.256 (inactive),0.124,-0.121,0.412,0.414,0.128,1.12,0.685,0.649
C[N+](C)(C)CCCC[C@@H]1NC(=O)[C@H]2C[C@@H](C(=O)NCc3ccc(F)cc3)[C@@H](c3cccc(OCCO)c3)N2C1=O,0.392,1.57 (inactive),-0.0328,-0.179,0.811,1.48,0.633,1.15,0.864,1.08
C[C@]1(C(=O)NCc2ccccc2)c2ccccc2C(=O)N(Cc2cc(C(F)(F)F)cc(C(F)(F)F)c2)[C@H]1c1ccc(CO)cc1,0.157,-0.471 (inactive),0.154,0.0827,0.529,0.9,0.158,1.3,0.242,0.677
O=C1OCC=C[C@H]2OC34C=CCN(Cc5ccccc5)C(=O)[C@H]3N(CCCCCO)C(=O)[C@@H]4[C@@H]12 (stereo not given in full),-0.711,1.78 (inactive),-0.231,-0.207,0.605,0.096,-0.493,-0.673,-0.99,-1.11
CO[C@@H]1COC(=O)[C@H](COCc2ccccc2)NC(=O)CC=C[C@@H](C)[C@H](OC)COC(=O)[C@H](COCc2ccccc2)NC(=O)CC=C[C@H]1C,-0.711,-0.14 (inactive),-0.0063,-0.112,-0.319,0.107,-0.225,-0.136,1.1,-0.582
C#C[C@H](O[Si](C#Cc1ccccc1)(C(C)C)C(C)C)c1ccccc1,0.0778,0.422 (inactive),-0.293,-0.0743,0.564,0.0271,0.252,0.0094,-0.429,-0.683
COc1cccc([C@@H]2[C@@H](C)CC[C@H]3C(=O)N4[C@H](c5cccc(OC)c5)[C@@H](C)CC[C@H]4C(=O)N23)c1,0.447,-0.155 (inactive),0.0193,-0.0262,0.35,0.69,1.06,0.656,0.811,0.0858
C=CC[C@]1(C(=O)OC)N=C(c2ccc(OCCCO)cc2)O[C@H]1c1ccccc1CN=[N+]=[N-],-0.573,3.17 (inactive),-0.0598,0.122,0.206,2.41,-0.0978,-1.11,-0.45,-1.06
O=C1O[C@H](c2ccccc2)[C@H](c2ccccc2)N2[C@H]1[C@@H](C(=O)NC[C@H](O)c1ccccc1)[C@]1(C(=O)Nc3ccc(C#CC4(O)CCCCCC4)cc31)[C@H]2c1ccc(OCCO)cc1,0.579,0.248 (inactive),0.108,-0.109,0.603,1.92,-0.0049,1.31,0.088,1.16
C=CC[C@]1(C(=O)O)N=C(c2ccc(OCCCO)cc2)O[C@H]1c1ccccc1,0.769,0.523 (inactive),-0.0591,0.0415,0.758,2.37,0.563,0.351,-0.916,0.486
CC(=O)Nc1ccc([C@H]2[C@H](C)CC[C@H]3C(=O)N4[C@@H](CC[C@@H](C)[C@@H]4c4ccc(NC(C)=O)cc4)C(=O)N32)cc1,0.626,-0.222 (inactive),-0.0699,-0.195,0.634,1.24,0.264,1.31,0.378,1.12
CCCC/C=C/[C@H]([C@@H](O)Cc1ccccc1)N(CC#Cc1ccccc1)Cc1ccccc1Br,-0.861,0.911 (inactive),-0.346,-0.171,-0.382,0.0748,0.006,-0.61,-1.64,-0.89
[N-]=[N+]=NCc1ccccc1[C@H]1OC(c2ccc(OCCCO)cc2)=N[C@@]1(Cc1ccccc1N=[N+]=[N-])C(=O)NCc1ccccc1,0.763,0.945 (inactive),0.286,0.0243,0.579,1.65,0.174,1.31,-0.633,1.12
